Rows were chosen to be rich in hits. Some 2.8% of all compounds tested hit in one or more screens of this group.
WRN helicase inh: WRN helicase (human) inhibition | Q14191 | WRN helicase unwinding, fluorescent forked duplex, kinetic | Potency, µM (doses to about 114 µM), without a hit: top-dose activity change, negative = inhibition, most hits filed as inhibitors | 360,000 tested, 0.46% active; also: potency is read from the fitted curve at half-maximal effect; % is scaled to controls: 0 for no effect and ±100 for the full control effect; nearly all actives have a fitted effect of over 55% in size
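Screening of the MLSMR collection measured strand separation of a quenched forked DNA duplex (100 nM) by 20 nM WRN with 2 mM ATP, all final. Compounds were preincubated with enzyme 15 min at room temperature.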
PI5P4Ka inh: inhibitors of human PI5P4K alpha. PI5P4Kalpha enzyme, ADP-Glo luminescence, 60 min; hits give low values. P48426. 330,000 tested, 1.2% active. AID 652105. max response, %; active = max response of -50% or lower; inconclusive = between -30% and -50%; inactive = -30% or higher; also: value at the top dose of about 77 µM; % is scaled to controls: 0 for no effect and ±100 for the full control effect
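Enzyme plus substrate dispensed, test compounds pinned in, then ATP (5 microM final) added. After 60 min at RT, ADP-Glo reagent 1 for 45 min and reagent 2 for 30 min preceded luminescence imaging.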
POLH inh: DNA polymerase eta (human) inhibition; Q9Y253; recombinant Pol eta, fluorescent DNA replication assay; Potency, µM (series often up to 114 µM), for inactives: at the highest dose activity change, negative = inhibition, usual class: inhibitors; AID 588591; 390,000 tested, 1.2% active; also: potency is read from the fitted curve at half-maximal effect; % is scaled to controls: 0 for no effect and ±100 for the full control effect
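Pol eta (10 nM) was preincubated with compounds for 15 min at room temperature, after which fluorescent replication substrate (50 nM final) was added to start the reaction. Fluorescence was read kinetically at 0 and 10 min.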
Pol beta inh: blocks human DNA polymerase beta activity. P06746. Pol beta primer extension/strand displacement, fluorescence kinetic. Potency, µM (top dose mostly 114 µM), inactives show at the top dose activity change, negative = inhibition, most hits filed as inhibitors. 340,000 tested, 1.3% active. AID 485314; also: potency is read from the fitted curve at half-maximal effect; % is scaled to controls: 0 for no effect and ±100 for the full control effect
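Kinetic readout of DNA synthesis with strand displacement by Pol beta. Compound and 10 nM enzyme sit 15 min at room temperature; 50 nM substrate starts the reaction, read immediately and at 10 min.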
POLI inh: blocks human DNA polymerase iota activity; Q9UNA4; Pol iota fluorescent replication assay, 10 min; Potency, µM (top dose mostly 115 µM), inactives show top-dose activity, negative = inhibition, usual class: inhibitors; 390,000 tested, 1% active; AID 588590; also: potency is read from the fitted curve at half-maximal effect
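Fluorescent replication assay read twice, at 0 min and 10 min after adding 50 nM (final) substrate. Enzyme (10 nM) and compounds were first incubated 15 min at room temperature; enzyme-free buffer wells were negative controls.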
POLK inh: blocks human DNA polymerase kappa activity | Q9UBT6 | purified Pol kappa, fluorescent DNA synthesis assay, 10 min | Potency, µM (doses to about 107 µM), for the others: at the top dose activity, negative = inhibition, actives largely listed as inhibitors | 400,000 tested, 0.53% active; also: potency is read from the fitted curve at half-maximal effect; % is scaled to controls: 0 for no effect and ±100 for the full control effect
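Kinetic fluorescence screen: compound preincubated 15 min RT with 10 nM enzyme; 50 nM substrate (final) initiates; reads at 0/10 min.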
An asterisk follows results filed as active; ? = inconclusive; · = no result given; [ ] = another dose, or the depositor's remark. Unless noted, calls follow the shape of the dose curve; as a rule, active = well fitted curve in the direction sought with a large enough effect; inconclusive = small, poorly fitted or top-dose-only effect, or another doubt; inactive = no such curve, though single readings can be large; an effect the other way counts as inactive or inconclusive.

SMILES	WRN helicase inh	PI5P4Ka inh	POLH inh	Pol beta inh	POLI inh	POLK inh
OCc1nc2ccccc2n1/N=C/c1cccs1	-3%	0	-16%	2%	25%	5%
CCOC(=O)c1cccc(NC(=O)c2cccnc2)c1	-3%	·	-1%	6%	13%	-4%
CCOc1ccc(CNS(=O)(=O)c2ccc3c(c2)CC(C)N3C(C)=O)cc1OC (stereo not drawn)	·	·	0%	1%	-3%	-13%
Cc1c(C(=O)O)cccc1-n1c(C)cc(/C=N/Nc2ccc([N+](=O)[O-])cn2)c1C	-1%[11.6 µM]	?	?	25µM*	50µM*	79µM*
CCc1ccccc1NC(=O)CCc1c(C)nc2cc(-c3ccccc3)nn2c1C	·	·	-8%	19%	6%	-8%
CC(=O)Oc1ccc2c(c1)c(C(C)=O)c(C)n2C	-8%	·	-7%	0.89µM*	12%	-3%
CCN(CC)S(=O)(=O)c1cc(NC(=O)c2ccc3c(c2)NC(=O)C(C)S3)ccc1C (stereo not drawn)	-3%[11.6 µM]	?	56µM*	·	-15%	-1%
OCc1ccccc1O	·	·	·	·	·	-5%[60.1 µM]
CN(c1ccc(C(=O)NCCSCc2ccco2)cc1)S(C)(=O)=O	-13%	-4	-14%	1µM*	7%	-2%
COC(=O)c1[nH]c(=O)c2ccccc2c1O	-5%[57.1 µM]	0	-22%	0%	22µM*	-7%
COC/C=C/C1=CC2=CC(=O)C(C)(OC(=O)c3cnc4ccccc4n3)C(=O)C2=CN1c1ccc(CO)cc1 (stereo not drawn)	·	·	·	1.8µM*	·	·
Cc1nn(C)c2c1c(-c1ccccc1)cc(=O)n2CC(=O)NC(C)C	·	·	-27%	-1%	-7%	-24%
CCOc1ccc(N=C2NC(=O)/C(=C/C(=O)OC)S2)cc1	-20%	4	-13%	58%	-6%	-17%
COc1ccc(NC(=O)C2(C)CCN2C2Cc3ccccc3C2)cc1OC (stereo not drawn)	-4%	6	·	·	·	·
COC(=O)C1=C(CSc2nc3c(cc2C#N)CN(C)CC3)OC(N)=C(C#N)C1c1ccc(F)cc1 (stereo not drawn)	?	·	?	?	14µM*	71µM*
COc1cccc(CNC(=O)Cn2c(=O)nc(-c3ccccc3F)c3cc(Cl)ccc32)c1	·	·	1%	-2%	10%	-5%[60.1 µM]
O=C(COc1ccc(/C=C\[N+](=O)[O-])cc1)N1CCOCC1	-14%[11.6 µM]	-2	32µM*	-24%	32µM*	-20%
NS(=O)(=O)c1cccc2c1c([N+](=O)[O-])cc1[nH]c(=O)c(=O)[nH]c12	·	·	·	·	·	21µM*
COc1ccccc1CNS(=O)(=O)c1ccc2[nH]cc(C(=O)O)c(=O)c2c1	-24%	-9	3.2µM*	28µM*	?	79µM*
CCc1nc2cccnc2n1-c1ccc(CC(=O)Nc2ccccc2Cl)cc1	·	·	2%	1%	-3%	-15%
COCCN(C(=O)COC(=O)/C=C/c1ccc(C)o1)c1c(N)n(Cc2ccccc2)c(=O)[nH]c1=O	-1%	1	-11%	-6%	79µM*	-7%
Cc1c(C)c2ccc(OC(C)C(=O)N[C@@H](Cc3c[nH]c4ccccc34)C(=O)O)c(C)c2oc1=O (stereo partly drawn)	-4%	-26	-3%	30%	-5%	0%
CN1CC(=O)N(CC(=O)Nc2cccc(C#N)c2)c2ccccc2C1=O	·	·	-24%	-1%	24%	-9%[60.1 µM]
CCc1cccc2c(C(=O)COC(=O)c3cccc(S(=O)(=O)N(C)C4CCCCC4)c3)c[nH]c12	-7%	-68*	-22%	-1%	7%	-2%
CCN(CC)c1ccc(C=C2SC(=S)NC2=O)cc1	50µM*	?	?	·	?	?
CC(=O)Nc1ccc(NC(=O)CC2(CC(=O)N3CCOCC3)CCCC2)cc1	-4%	2	-10%	·	4%	-1%
CCCCC[C@H](O)/C=C/C=C\C/C=C\C/C=C\CCCC(=O)O	·	·	·	·	·	0%[19.4 µM]

Screening data from PubChem BioAssay.
